Consider 76 molecules from the supplement of paper PMC6953052.

Molecules are shown by their SMILES. Values joined by “and” are separate entries in the source; they are usually repeats but may differ in a detail not shown here. Equal entries are not always repeated. ± gives the standard deviation of the averaged measurements. In all, about 1,700 compounds were measured (“fraction of GFP-LC3-positive cells (≥5 vesicles/cell)”: median about 0.058, highest 2% from about 0.59 on). The full list was thinned out, with the highest values kept by preference.

The subject of this experiment is CbCln3 +/+ GFP-LC3 cerebellar neuronal cells. The experiment is described as follows: fraction of GFP-LC3-positive cells (≥5 vesicles/cell); higher = more autophagosome accumulation. The gist of the method:
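In 384-well plates at 2 × 10^3 cells per well, GFP-LC3-expressing wild-type or mutant CbCln3 cerebellar cells took ~50 nL of compound in DMSO by pin transfer, in duplicate, for 24 h at 33 °C. Staining with Hoechst 33342 and LysoTracker Red over the final 30 min preceded fixation in 3.2% PFA and imaging of three fields per well at 10×. CellProfiler then counted GFP-LC3 vesicles in each cell, and out-of-focus images were dropped before the fraction of cells with 5 or more vesicles was averaged over duplicates.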
Turning to `CCCCC/C=C/C/C=C/CCCCCCCCCCCC(=O)O` [13(Z),16(Z)-Docosadienoic acid], the “fraction of GFP-LC3-positive cells” value worked out at 0.0709. In the case of `CC(=O)OCC(=O)[C@@]1(OC(C)=O)[C@@H](C)C[C@H]2[C@@H]3C[C@H](F)C4=CC(=O)C=C[C@]4(C)[C@@]3(F)[C@@H](O)C[C@@]21C` [Diflorasone Diacetate] it was 0.085. In the case of `O=C1Cc2c([nH]c3ccc(Br)cc23)-c2ccccc2N1` it was 0.0413; in that of `CCCNC(=O)[C@H]1O[C@@H]1C(=O)N[C@H](C(=O)N1CCC[C@H]1C(=O)OC)C(C)CC` (stereo partly specified), 0.399 and 0.352. For `CNCCC(Oc1ccccc1OC)c1ccccc1.Cl` (stereo unspecified) [Nisoxetine hydrochloride], the “fraction of GFP-LC3-positive cells” value was determined as 0.0525. Turning to `C[C@@H](O)[C@H]1C(=O)N2C(C(=O)O)=C(S[C@@H]3CN[C@H](C(=O)N(C)C)C3)[C@H](C)[C@H]12` [Meropenem], the “fraction of GFP-LC3-positive cells” value is 0.0612.

As to `Nc1ccc(C(=O)NCC(=O)O)cc1` [Aminohippuric acid], the “fraction of GFP-LC3-positive cells” value was found to be 0.0809. In the case of `COc1ccc(Cl)cc1C(=O)NCCc1ccc(S(=O)(=O)NC(=O)NC2CCCCC2)cc1` it was 0.0797. With `CC(C)Cc1ccc([C@H](C)C(=O)O)cc1` [S-(+)-ibuprofen] the figure was 0.0447. In the case of `O=[N+]([O-])c1cccc2c(Br)n[nH]c12` [Bromo-7-nitroindazole [3-Bromo-7-nitroindazole]] it was 0.0548; in that of `C1COC(NC(C2CC2)C2CC2)=N1.C1COC(NC(C2CC2)C2CC2)=N1.O=C(O)/C=C/C(=O)O` [Rilmenidine hemifumarate], 0.0609. Regarding `COc1ccc2c(c1)c(CC(=O)N1CCOCC1)c(C)n2C(=O)c1ccc(Cl)cc1`, the “fraction of GFP-LC3-positive cells” value came out at 0.0513 ± 0.01. In the case of `CCCCCCCCCCCCCCCCC(=O)O` [Heptadecanoic acid] it was 0.0793. With `C[N+](C)(C)CCOC(N)=O.[Cl-]` [Carbachol] the figure was 0.0698; with `CN(C)CCCn1cc(C2=C(c3c[nH]c4ccccc34)C(=O)NC2=O)c2ccccc21`, 0.0883 and 0.0921; with `Cn1cc(C2=C(c3cn(CCCSC(=N)N)c4ccccc34)C(=O)NC2=O)c2ccccc21`, 0.845 ± 0.071. With `COc1ccc(CCN(C)CCCC(C#N)(c2ccc(OC)c(OC)c2)C(C)C)cc1OC.Cl` (stereo unspecified) [Verapamyl hydrochloride] the figure was 0.0534; with `COC(=O)[C@H]1[C@H]2C[C@H]3c4[nH]c5ccccc5c4CCN3C[C@@H]2CC[C@@H]1O.Cl` [Corynanthine hydrochloride], 0.0351; with `Nc1ncn(C2O[C@H](CO)[C@@H](O)[C@H]2O)c(=O)n1` (stereo partly specified) [Azacytidine-5], 0.745. For the molecule `NC(=O)c1ncn([C@@H]2O[C@H](CO)[C@@H](O)[C@H]2O)n1` [Ribavirin], the “fraction of GFP-LC3-positive cells” value was 0.033.

Turning to `Nc1nc(S)c2ncn([C@@H]3O[C@H](CO)[C@@H](O)[C@H]3O)c2n1` [Thioguanosine], the “fraction of GFP-LC3-positive cells” value is 0.131. With `C[C@]12CCC(=O)C=C1CC[C@@H]1[C@@H]2[C@@H](O)C[C@@]2(C)[C@H]1CC[C@]2(O)C(=O)CO` [Hydrocortisone base] the figure was 0.049; with `C[C@@H](N)[C@H]1CC[C@H](C(=O)Nc2ccncc2)CC1`, 0.074. With `CNCCC=C1c2ccccc2CCc2ccccc21.Cl` [Nortriptyline hydrochloride] the figure was 0.0533; with `Cc1nccn1CC1CCc2c(c3ccccc3n2C)C1=O.Cl` (stereo unspecified) [Ondansetron Hydrochloride], 0.03. In the case of `CCCCCCCCCCCCCCCCCCCCCCC(=O)O` [Tricosanoic acid] it was 0.0481; in that of `Cc1cc(CC(=O)[O-])n(C)c1C(=O)c1ccc(Cl)cc1.[Na+]` [Zomepirac sodium salt], 0.0585. For the molecule `CC(COc1ccccc1)N(CCCl)Cc1ccccc1.Cl` (stereo unspecified) [Phenoxybenzamine hydrochloride], the “fraction of GFP-LC3-positive cells” value was determined as 0.139. With `Cc1cc(C(C)(C)C)cc(C)c1CC1=NCCN1.Cl` [Xylometazoline hydrochloride] the figure was 0.0933. `Cc1ccc(Cl)c(Nc2ccccc2C(=O)[O-])c1Cl.O.[Na+]` [Meclofenamic acid sodium salt monohydrate]: the “fraction of GFP-LC3-positive cells” value stood at 0.0498. With `CCCC[C@@H](C)/C=C(C)/C=C(\C)C(=O)NC1=C[C@@](O)(/C=C/C=C/C=C/C(=O)NC2=C(O)CCC2=O)[C@@H]2O[C@@H]2C1=O` [manumycin A] the figure was 0.695; with `COc1ccccc1OCC(O)COC(N)=O` (stereo unspecified) [Methocarbamol], 0.0551; with `COc1cc(C(=O)OCCCN2CCCN(CCCOC(=O)c3cc(OC)c(OC)c(OC)c3)CC2)cc(OC)c1OC.Cl.Cl` [Dilazep dihydrochloride], 0.0467. In the case of `COc1cc(/C=C/C(=O)N2CCC=CC2=O)cc(OC)c1OC` [Piperlongumine], the “fraction of GFP-LC3-positive cells” value came out at 0.781. With `COC(=O)[C@H]1[C@H]2C[C@@H]3c4[nH]c5cc(OC)ccc5c4CCN3C[C@H]2C[C@@H](OC(=O)/C=C/c2cc(OC)c(OC)c(OC)c2)[C@@H]1OC` [Rescinnamin] the figure was 0.134; with `COc1ccc2c(c1OC)C(=O)O[C@@H]2[C@H]1c2c(cc3c(c2OC)OCO3)CCN1C` [Noscapine], 0.0895. With `Oc1cc(O)cc(/C=C/c2ccc(O)c(O)c2)c1`, the “fraction of GFP-LC3-positive cells” value was found to be 0.173.

Take `Oc1cc(O)cc(/C=C/c2ccc(O)c(O)c2)c1` [Piceatannol]: the “fraction of GFP-LC3-positive cells” value was determined as 0.357.

With `COc1ccc(C(=O)c2ccccc2)c(O)c1` [Oxybenzone], the “fraction of GFP-LC3-positive cells” value was 0.0797. With `COC(=O)/C=C/c1cc(O)ccc1O` the figure was 0.852; with `CCCCCCCC/C=C\CCCCCCCCOC[C@H](COP(=O)([O-])OCC[N+](C)(C)C)OC(C)=O`, 0.0408 ± 0.0017; with `C[n+]1cccc(C(=O)[O-])c1` [Trigonelline], 0.042. On to `Cn1cnc2c(NCc3ccccc3)nc(NCCO)nc21` [olomoucine], for which the “fraction of GFP-LC3-positive cells” value is 0.058. With `Cn1cnc2c(NCc3ccccc3)nc(NCCO)nc21` the figure was 0.0719; with `O.O.O=c1c(O)c(-c2ccc(O)c(O)c2)oc2cc(O)cc(O)c12` [Quercetine dihydrate], 0.0843; with `CSCC[C@@H](C=O)NC(=O)[C@H](CC(C)C)NC(=O)[C@H](CC(C)C)NC(C)=O`, 0.0674. For the molecule `CCCC[C@@H](C=O)NC(=O)[C@H](CC(C)C)NC(=O)[C@H](CC(C)C)NC(C)=O`, the “fraction of GFP-LC3-positive cells” value was found to be 0.926. Consider `CC(=O)N[C@@H](CC(C)C)C(=O)N[C@@H](CC(C)C)C(=O)N[C@H](C=O)CCCNC(=N)N` [Leupeptin], for which the “fraction of GFP-LC3-positive cells” value was 0.0499. With `Nc1ccn([C@H]2CC[C@@H](CO)O2)c(=O)n1` [Zalcitabine] the figure was 0.11. As for `O=C1C=CC(=O)c2c1ccc1c2ccc2ccccc21` [Chrysene-1,4-quinone], the “fraction of GFP-LC3-positive cells” value is 0.597. With `O=C1CCc2c(ccc3ccccc23)O1` [Splitomycin] the figure was 0.0416; with `CCCCCCCCCCC(=O)O` [Undecanoic acid], 0.0729. With `CC(=O)Oc1cc(C(C)C)c(OCCN(C)C)cc1C.Cl` [Moxisylyte hydrochoride] the figure was 0.0756; with `CS(=O)(=O)c1ccc([C@@H](O)[C@@H](CO)NC(=O)C(Cl)Cl)cc1` [Thiamphenicol], 0.0366. Turning to `COc1ccc(CC(N)C(=O)N[C@H]2[C@@H](O)[C@H](n3cnc4c(N(C)C)ncnc43)O[C@@H]2CO)cc1` (stereo partly specified) [puromycin], the “fraction of GFP-LC3-positive cells” value is 0.276. For the molecule `N=C(N)N1CCc2ccccc2C1.N=C(N)N1CCc2ccccc2C1.O=S(=O)(O)O` [Debrisoquin sulfate], the “fraction of GFP-LC3-positive cells” value was 0.0501. With `C/C=C(/C(=C/C)c1ccc(O)cc1)c1ccc(O)cc1` [Dienestrol] the figure was 0.14; with `CCCCC/C=C/C/C=C/CCCCCCCCCCC(=O)O` [12(Z), 15(Z)-Heneicosadienoic acid], 0.0338; with `NC(CO)(CO)CO.O=C(c1ccccc1)c1ccc2n1CCC2C(=O)O` (stereo unspecified) [Ketorolac tromethamine], 0.0452. `CC(C)(C)NCC(O)COc1cccc2c1CC(O)C(O)C2` (stereo unspecified) [Nadolol]: the “fraction of GFP-LC3-positive cells” value is 0.0452. In the case of `O=C(O)c1ccccc1Nc1ccccc1` it was 0.0543; in that of `N#CC(=C(/N)Sc1ccccc1N)/C(C#N)=C(\N)Sc1ccccc1N`, 0.0648 and 0.109; in that of `CO[C@H]1/C=C/O[C@@]2(C)Oc3c(C)c(O)c4c(O)c(c(/C=N/N5CCN(C)CC5)c(O)c4c3C2=O)NC(=O)/C(C)=C\C=C\[C@H](C)[C@H](O)[C@@H](C)[C@@H](O)[C@@H](C)[C@H](OC(C)=O)[C@@H]1C` [Rifampicin], 0.0415.

Turning to `C[C@]12CCC(=O)C=C1CC[C@@H]1[C@@H]2C(=O)C[C@@]2(C)[C@H]1CC[C@]2(O)C(=O)CO` [Cortisone], the “fraction of GFP-LC3-positive cells” value was determined as 0.0551.

In the case of `CCCCCCCC/C=C/CCCCCCCCCCC(=O)O` [12(Z) Heneicosenoic acid], the “fraction of GFP-LC3-positive cells” value turned out to be 0.0354. With `CCC1(c2ccccc2)C(=O)NCNC1=O` [Primidone] the figure was 0.0329; with `CC(C)Cn1c(=O)n(C)c(=O)c2[nH]cnc21`, 0.0399. With `CN1C(C(=O)Nc2ccccn2)=C(O)c2ccccc2S1(=O)=O` [piroxicam] the figure was 0.0598; with `C[C@H](NCCc1ccc(O)cc1)[C@H](O)c1ccc(O)cc1.Cl` [Ritodrine hydrochloride], 0.0423. Take `CO[C@H]1C[C@@H]2CC[C@@H](C)[C@@](O)(O2)C(=O)C(=O)N2CCCC[C@H]2C(=O)O[C@H]([C@H](C)C[C@@H]2CC[C@@H](O)[C@H](OC)C2)CC(=O)[C@H](C)/C=C(\C)[C@@H](O)[C@@H](OC)C(=O)[C@H](C)C[C@H](C)/C=C/C=C/C=C/1C`: the “fraction of GFP-LC3-positive cells” value was 0.0529. With `N#Cc1c(-c2ccccc2)no[n+]1[O-]` [Furoxan] the figure was 0.597. In the case of `COc1cc(CNC(=O)CCCC/C=C/C(C)C)ccc1O` [Capsaicin] it was 0.0783; in that of `Cc1cccc(Nc2ccncc2S(=O)(=O)NC(=O)NC(C)C)c1` [Torsemide], 0.0886; in that of `CC(/C=C/C(=O)NO)=C\[C@@H](C)C(=O)c1ccc(N(C)C)cc1` [trichostatin-A], 0.799. With `CN(C)N=Nc1[nH]cnc1C(N)=O` [Dacarbazine] the figure was 0.0174; with `CC/C=C\C/C=C\C/C=C\C/C=C\C=C\C(O)CCCC(=O)O` (racemic), 0.07.
